Inconclusive results are not listed. Active and inactive are the calls of the source. Calls come from the whole dose curve; as a rule, active = well fitted activation curve with a large enough effect; inconclusive = small, poorly fitted or top-dose-only effect; inactive = no such curve, though single readings can be large or run the other way.
Target: Rap guanine nucleotide exchange factor 3 (Homo sapiens) (UniProt O95398)
Assay: Confirmatory qHTS for agonist of cAMP-regulated guanine nucleotide exchange factor 3 (EPAC1) (AID 1645881);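 note: EPAC1 catalysed release of BODIPY-GDP from Rap1B seen as fluorescence loss; 100% = effect of cAMP agonist control; nearly all actives have a fitted effect of over 75% in size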
Settings: EPAC1 Rap1B BODIPY-GDP exchange fluorescence; series mostly up to 154 µM

Rap guanine nucleotide exchange factor 3 (Homo sapiens), sequence (O95398 whole entry, looked up): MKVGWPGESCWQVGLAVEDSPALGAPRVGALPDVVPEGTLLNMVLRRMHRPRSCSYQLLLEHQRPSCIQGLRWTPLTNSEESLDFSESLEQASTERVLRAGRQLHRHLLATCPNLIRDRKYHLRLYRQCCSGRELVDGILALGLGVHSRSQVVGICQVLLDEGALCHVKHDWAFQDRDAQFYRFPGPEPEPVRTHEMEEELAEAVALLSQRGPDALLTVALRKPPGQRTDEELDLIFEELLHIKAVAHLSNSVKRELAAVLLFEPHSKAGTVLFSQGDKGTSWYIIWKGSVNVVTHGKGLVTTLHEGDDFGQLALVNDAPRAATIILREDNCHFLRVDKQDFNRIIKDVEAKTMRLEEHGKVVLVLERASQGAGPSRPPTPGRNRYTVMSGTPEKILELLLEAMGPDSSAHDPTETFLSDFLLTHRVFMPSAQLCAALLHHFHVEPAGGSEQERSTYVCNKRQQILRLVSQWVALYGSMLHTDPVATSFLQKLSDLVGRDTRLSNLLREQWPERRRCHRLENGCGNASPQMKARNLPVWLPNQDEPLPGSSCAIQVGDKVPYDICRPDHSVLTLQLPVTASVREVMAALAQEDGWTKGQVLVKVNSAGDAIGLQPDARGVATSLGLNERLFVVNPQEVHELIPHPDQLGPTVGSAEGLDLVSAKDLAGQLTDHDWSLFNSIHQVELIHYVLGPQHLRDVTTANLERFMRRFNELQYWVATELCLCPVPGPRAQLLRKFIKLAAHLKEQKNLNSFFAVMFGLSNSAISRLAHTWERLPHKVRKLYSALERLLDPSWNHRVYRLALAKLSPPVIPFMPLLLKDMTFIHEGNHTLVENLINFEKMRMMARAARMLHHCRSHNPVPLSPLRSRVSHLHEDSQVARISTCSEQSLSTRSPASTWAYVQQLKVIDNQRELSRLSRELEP

Potency, inactive:
COc1cc(OC)c(NC(=O)CN(C)S(=O)(=O)c2ccc(-c3ccc(=O)[nH]n3)s2)cc1Cl
Cc1cccc(NC(=O)CN2C(=O)N/C(=C\c3ccccc3OCc3ccc(C(=O)O)cc3)C2=O)c1
N#Cc1c(NC(=O)CSc2ncnc3sccc23)oc(-c2ccco2)c1-c1ccco1
NC(=O)c1c(NC(=O)CN2CCN(S(=O)(=O)c3ccccc3)CC2)sc2c1CCC2
COc1cc(C2CC(=O)Oc3cc(C)c(Br)c(C)c32)cc(OC)c1OC (stereo not given)
O=C(NC1CCCCC1)C(c1ccc(-c2ccccc2)cc1)n1c(=O)c(-c2ccco2)nc2ccccc21 (stereo not given)
Cc1ccc(-n2nc3ccc(NC(=O)/C=C/c4ccco4)cc3n2)cc1C
COC(=O)c1ccc2nc(-c3ccc(OC)c(OC)c3)c(Cc3ccccc3)n2c1
Cc1cc(C)c(S(=O)(=O)c2ccccc2)c(OC(=O)c2c(F)cccc2F)n1
O=c1[nH][nH]c(-c2ccccc2O)c1C(C[N+](=O)[O-])c1ccc(Br)cc1 (stereo not given)
O=C(CSc1nc(O)cc(=O)n1-c1ccccc1)Nc1ccc2c3c(cccc13)CC2
COc1ccc(OCc2nc3ccccc3n2C(C)c2ccccc2)cc1 (stereo not given)
CCOC(=O)c1ccc(NC(=O)c2c(NCc3cccs3)sc3c2CCCCC3)cc1
CCOc1ccccc1Cn1c(=O)oc2ccc(C)cc21
COc1ccc(CCNC(=O)CS(=O)(=O)Cc2nc(-c3ccc(C)cc3)oc2C)cc1OC
Clc1ccc(-c2nnc(-c3ccco3)nc2N2CCCCC2)cc1
CCc1ccccc1OCC(=O)NCC1COc2ccccc2O1 (stereo not given)
O=C1NC(=O)C(=Cc2ccccc2[N+](=O)[O-])S1
O=C1C(Cl)=C(NCCc2ccccc2)C(=O)c2ccccc21
CC(CNC(=O)c1sc2ncccc2c1-n1cccc1)c1ccccc1 (stereo not given)
CCc1ccc2occ(CC(=O)Nc3ccc(C)c(C)c3)c2c1
C[C@H](CO)N1C[C@H](C)[C@H](CN(C)Cc2cccc(O)c2)OCc2ccccc2-c2c(n(C)c3ccccc23)C1=O
COc1ccc(OC)c(NC(=O)C(C)Oc2ccc(Br)cc2)c1 (stereo not given)
COc1cc(/C=C2\SC(=O)N(c3cccc(Cl)c3)C2=O)cc([N+](=O)[O-])c1O
O=C(/C=C/c1ccco1)Nc1cccc2cccnc12
CN(C)C(=O)c1cccc(-c2cnc3c(NC=O)cc(-c4ccccc4Cl)cn23)c1
COc1cccc(C(=O)Nc2cccc(C(=O)OCc3cc(=O)n4c(C)csc4n3)c2)c1
O=S(=O)(Nc1ccc(Cl)cc1NS(=O)(=O)c1ccccc1)c1ccccc1
COc1ccc(CN(C(=O)c2cccs2)c2nccs2)cc1OC
COC(=O)Cn1c(CN2CCc3ccccc3C2)nc2c1c(=O)n(C)c(=O)n2C
COc1ccccc1NC(=O)c1ccccc1NS(=O)(=O)c1cccs1
CC(C)CC(NS(=O)(=O)OCC(Cl)(Cl)Cl)c1ccccc1 (stereo not given)
O=C(O)/C=C\C(=O)Nc1ccccc1C#Cc1ccc(Br)cc1
Cc1noc(NS(=O)(=O)c2ccc(N/C=C\C(=O)c3cccc4ccccc34)cc2)c1C
Cn1cnnc1SCC(=O)Nc1sc2c(c1C(N)=O)CCC2
C[C@@]12C(=O)Nc3cc(F)ccc3C(=O)N1[C@H]1c3cc(Br)ccc3OC[C@@H]1[C@@H]2c1ccccc1
O=S(=O)(c1ccc2c(c1)C(O)c1ccccc1CC2)C(F)(F)F (stereo not given)
CC(=O)N1N=C(c2ccc(Cl)cc2)CC1c1ccc([N+](=O)[O-])cc1 (stereo not given)
O=c1c([N+](=O)[O-])cn(Cc2ccccc2)c(=O)n1Cc1ccccc1
Cc1ccccc1C(=O)Nc1sc2c(c1C(=O)N1CCCCC1)CCC(C)C2 (stereo not given)

Target: Rap guanine nucleotide exchange factor 4 (Homo sapiens) (UniProt Q8WZA2)
Assay: Confirmatory qHTS for agonist of cAMP-regulated guanine nucleotide exchange factor 4 (EPAC2) (AID 1645884);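 note: nucleotide exchange releases bodipy-GDP from Rap1 and this lowers its fluorescence; % is set by controls: 0 for no effect and ±100 for the full control effect; nearly all actives have a fitted effect of over 65% in size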
Settings: EPAC2 GEF activity, Rap1B-BODIPY-GDP fluorescence; series mostly up to 154 µM

Rap guanine nucleotide exchange factor 4 (Homo sapiens), sequence (Q8WZA2 whole entry, looked up): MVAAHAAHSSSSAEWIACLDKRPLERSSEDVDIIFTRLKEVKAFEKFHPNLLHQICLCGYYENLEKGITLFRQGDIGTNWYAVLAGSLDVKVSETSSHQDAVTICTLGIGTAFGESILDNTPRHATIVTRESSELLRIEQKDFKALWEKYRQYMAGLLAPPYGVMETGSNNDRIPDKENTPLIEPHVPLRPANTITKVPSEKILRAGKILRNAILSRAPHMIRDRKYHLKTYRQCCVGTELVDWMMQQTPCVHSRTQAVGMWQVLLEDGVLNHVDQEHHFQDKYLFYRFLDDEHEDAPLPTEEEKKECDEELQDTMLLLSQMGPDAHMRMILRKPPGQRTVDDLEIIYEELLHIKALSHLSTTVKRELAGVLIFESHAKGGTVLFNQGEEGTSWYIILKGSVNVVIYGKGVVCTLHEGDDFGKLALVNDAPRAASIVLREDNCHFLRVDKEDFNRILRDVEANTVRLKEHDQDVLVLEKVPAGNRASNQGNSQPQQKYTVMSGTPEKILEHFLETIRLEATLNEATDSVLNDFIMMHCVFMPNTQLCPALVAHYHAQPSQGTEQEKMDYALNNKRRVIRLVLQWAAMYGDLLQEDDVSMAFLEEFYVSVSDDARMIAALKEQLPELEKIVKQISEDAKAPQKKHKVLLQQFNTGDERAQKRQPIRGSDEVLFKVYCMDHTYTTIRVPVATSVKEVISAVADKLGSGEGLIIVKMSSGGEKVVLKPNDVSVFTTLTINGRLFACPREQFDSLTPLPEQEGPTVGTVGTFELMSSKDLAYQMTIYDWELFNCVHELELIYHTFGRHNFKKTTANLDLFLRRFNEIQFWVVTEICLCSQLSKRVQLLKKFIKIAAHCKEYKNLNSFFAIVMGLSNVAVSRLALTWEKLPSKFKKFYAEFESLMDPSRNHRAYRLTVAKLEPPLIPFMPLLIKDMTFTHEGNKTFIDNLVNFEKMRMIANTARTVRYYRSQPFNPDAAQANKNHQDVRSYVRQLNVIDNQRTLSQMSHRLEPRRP

Potency, inactive:
COc1cc(OC)c(NC(=O)CN(C)S(=O)(=O)c2ccc(-c3ccc(=O)[nH]n3)s2)cc1Cl
Cc1cccc(NC(=O)CN2C(=O)N/C(=C\c3ccccc3OCc3ccc(C(=O)O)cc3)C2=O)c1
N#Cc1c(NC(=O)CSc2ncnc3sccc23)oc(-c2ccco2)c1-c1ccco1
NC(=O)c1c(NC(=O)CN2CCN(S(=O)(=O)c3ccccc3)CC2)sc2c1CCC2
O=C(NC1CCCCC1)C(c1ccc(-c2ccccc2)cc1)n1c(=O)c(-c2ccco2)nc2ccccc21 (stereo not given)
Cc1ccc(-n2nc3ccc(NC(=O)/C=C/c4ccco4)cc3n2)cc1C
COC(=O)c1ccc2nc(-c3ccc(OC)c(OC)c3)c(Cc3ccccc3)n2c1
O=c1[nH][nH]c(-c2ccccc2O)c1C(C[N+](=O)[O-])c1ccc(Br)cc1 (stereo not given)
COc1ccc(OCc2nc3ccccc3n2C(C)c2ccccc2)cc1 (stereo not given)
CCOC(=O)c1ccc(NC(=O)c2c(NCc3cccs3)sc3c2CCCCC3)cc1
CCOc1ccccc1Cn1c(=O)oc2ccc(C)cc21
CCc1ccccc1OCC(=O)NCC1COc2ccccc2O1 (stereo not given)
O=C1C(Cl)=C(NCCc2ccccc2)C(=O)c2ccccc21
CC(CNC(=O)c1sc2ncccc2c1-n1cccc1)c1ccccc1 (stereo not given)
CCc1ccc2occ(CC(=O)Nc3ccc(C)c(C)c3)c2c1
COc1ccc(OC)c(NC(=O)C(C)Oc2ccc(Br)cc2)c1 (stereo not given)
COc1cc(/C=C2\SC(=O)N(c3cccc(Cl)c3)C2=O)cc([N+](=O)[O-])c1O
CN(C)C(=O)c1cccc(-c2cnc3c(NC=O)cc(-c4ccccc4Cl)cn23)c1
COc1cccc(C(=O)Nc2cccc(C(=O)OCc3cc(=O)n4c(C)csc4n3)c2)c1
COc1ccc(CN(C(=O)c2cccs2)c2nccs2)cc1OC
COC(=O)Cn1c(CN2CCc3ccccc3C2)nc2c1c(=O)n(C)c(=O)n2C
COc1ccccc1NC(=O)c1ccccc1NS(=O)(=O)c1cccs1
O=C(O)/C=C\C(=O)Nc1ccccc1C#Cc1ccc(Br)cc1
Cc1noc(NS(=O)(=O)c2ccc(N/C=C\C(=O)c3cccc4ccccc34)cc2)c1C
Cn1cnnc1SCC(=O)Nc1sc2c(c1C(N)=O)CCC2
C[C@@]12C(=O)Nc3cc(F)ccc3C(=O)N1[C@H]1c3cc(Br)ccc3OC[C@@H]1[C@@H]2c1ccccc1
O=S(=O)(c1ccc2c(c1)C(O)c1ccccc1CC2)C(F)(F)F (stereo not given)
Cc1ccccc1C(=O)Nc1sc2c(c1C(=O)N1CCCCC1)CCC(C)C2 (stereo not given)

activation, inactive:
COc1cc(C2CC(=O)Oc3cc(C)c(Br)c(C)c32)cc(OC)c1OC (stereo not given) 16.3% [at 17.1 µM, percent relative to cAMP agonist control]
Cc1cc(C)c(S(=O)(=O)c2ccccc2)c(OC(=O)c2c(F)cccc2F)n1 -4.73% [at 17.1 µM, percent relative to cAMP agonist control]
O=C(CSc1nc(O)cc(=O)n1-c1ccccc1)Nc1ccc2c3c(cccc13)CC2 0% [at 17.1 µM, percent relative to cAMP agonist control]
COc1ccc(CCNC(=O)CS(=O)(=O)Cc2nc(-c3ccc(C)cc3)oc2C)cc1OC 2.98% [at 17.1 µM, percent relative to cAMP agonist control]
Clc1ccc(-c2nnc(-c3ccco3)nc2N2CCCCC2)cc1 3.88% [at 17.1 µM, percent relative to cAMP agonist control]
O=C1NC(=O)C(=Cc2ccccc2[N+](=O)[O-])S1 5.36% [at 17.1 µM, percent relative to cAMP agonist control]
C[C@H](CO)N1C[C@H](C)[C@H](CN(C)Cc2cccc(O)c2)OCc2ccccc2-c2c(n(C)c3ccccc23)C1=O 8.26% [at 17.1 µM, percent relative to cAMP agonist control]
O=C(/C=C/c1ccco1)Nc1cccc2cccnc12 3.39% [at 17.1 µM, percent relative to cAMP agonist control]
O=S(=O)(Nc1ccc(Cl)cc1NS(=O)(=O)c1ccccc1)c1ccccc1 1.88% [at 17.1 µM, percent relative to cAMP agonist control]
CC(C)CC(NS(=O)(=O)OCC(Cl)(Cl)Cl)c1ccccc1 (stereo not given) 5.17% [at 17.1 µM, percent relative to cAMP agonist control]
CC(=O)N1N=C(c2ccc(Cl)cc2)CC1c1ccc([N+](=O)[O-])cc1 (stereo not given) 7.36% [at 17.1 µM, percent relative to cAMP agonist control]
O=c1c([N+](=O)[O-])cn(Cc2ccccc2)c(=O)n1Cc1ccccc1 6.36% [at 17.1 µM, percent relative to cAMP agonist control]
